The list is not random: actives were taken first. Their share in the collection is about 4.1%.
MEKK2 mut-MEK5 = signal of MEK5 binding to mutant human MEKK2 PB1 domain; bead flow cytometry, Alexa488-MEK5 binding to MEKK2 mutant; percent response, % at 10 µM; hit rate 0.35% among 290,000; in the data active = percent response above about 24%, passing the limit was not always enough
MEKK3 PB1 HTS = modulators (inhibitors or enhancers) of MEK5 binding to human MEKK3 PB1 domain. Q99759. bead-based flow cytometry, Alexa488-MEK5 binding to MEKK3; actives lie on both sides; 0 = blocked by unlabeled MEK5, 100 = vehicle. binding response (% of control), % at 10 µM. hit rate 1.4% among 290,000. AID 1529;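 active = binding response more than 3 SD above or below the average of its plate-row segment, actives on both sides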;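 note: Alexa488 bead fluorescence after subtracting the streptavidin-only scavenger bead signal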
Target sequence (Q99759 whole entry, looked up, the tested form may be a part): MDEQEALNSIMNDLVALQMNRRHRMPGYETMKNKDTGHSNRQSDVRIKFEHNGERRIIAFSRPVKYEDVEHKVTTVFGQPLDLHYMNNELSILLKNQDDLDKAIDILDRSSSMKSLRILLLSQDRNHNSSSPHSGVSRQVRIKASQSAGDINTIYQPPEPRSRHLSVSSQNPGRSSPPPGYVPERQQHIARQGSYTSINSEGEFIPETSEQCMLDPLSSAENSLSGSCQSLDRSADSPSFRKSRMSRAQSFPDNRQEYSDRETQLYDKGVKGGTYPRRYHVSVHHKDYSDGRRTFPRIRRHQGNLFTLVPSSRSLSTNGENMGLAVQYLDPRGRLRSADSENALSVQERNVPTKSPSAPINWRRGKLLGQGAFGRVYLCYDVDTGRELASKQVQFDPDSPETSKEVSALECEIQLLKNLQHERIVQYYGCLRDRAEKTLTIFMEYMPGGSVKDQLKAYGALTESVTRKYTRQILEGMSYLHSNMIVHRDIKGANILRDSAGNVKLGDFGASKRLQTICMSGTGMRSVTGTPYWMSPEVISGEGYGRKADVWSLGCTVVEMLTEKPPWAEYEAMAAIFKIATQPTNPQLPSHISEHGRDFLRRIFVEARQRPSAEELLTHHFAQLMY
CHT block = inhibits the human high affinity choline transporter; CHT-expressing cells, membrane potential dye, choline response; hits give low values; B-score at 10 µM; hit rate 0.86% among 310,000; AID 488975;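 active = B-score over 3 SD under the library average, and starting fluorescence ratio not unusually high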;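 note: choline stimulus applied at its EC90 after an EC20 pre-addition; B-score computed on integrated fluorescence ratio after choline addition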
MEKK2wt PB1 HTS = raises or lowers MEK5 binding to wildtype human MEKK2 PB1 domain | Q9Y2U5 | bead flow cytometry, Alexa488-MEK5 binding to MEKK2 WT; actives lie on both sides | binding response (% of control), % at 10 µM | hit rate 1.1% among 290,000 | AID 1531; in the data active = binding response below about 67% or above about 130%
CHT PAM = allosteric activators of human choline transporter CHT; CHT-expressing cells, membrane potential dye, choline EC20; hits give high values; LV-AA mutant CHT in HEK293 cells; AID 488977; B-score at 10 µM; Q9GZV3; hit rate 0.49% among 310,000;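 active = initial fluorescence not abnormally high and integrated response B-score, plate-corrected, over 3 SD above library mean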
Mot1-301 SUMO = blocks SUMOylation pathway, rescuing yeast Mot1-301 growth; hit rate 1% among 320,000; AID 2716; growth rescue, % at 18.8 µM; S. cerevisiae Mot1-301 growth rescue, ATP luminescence, 38.5C; percent above DMSO median, 100 means doubled;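 active = every valid replicate shows activation above 250% relative to neutral control wells; inactive = the rest, any valid replicate at or below 250%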;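 note: OY570 slx delta 5 strain wells were the positive control but not used for scaling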
MEKK2wt confirm = raises or lowers MEK5 binding to wildtype human MEKK2, retest; shares compounds with MEKK3 PB1 HTS; bead flow cytometry, Alexa488-MEK5 binding to MEKK2 WT; actives lie on both sides; hit rate 2.4% among 5,900; binding response (% of control), % at 10 µM; in the data active = binding response below about 16% or above about 210%; inactive = in between
MEKK2mut-MEK5 = signal of MEK5 binding to mutant human MEKK2, retest; shares compounds with MEKK3 PB1 HTS; percent response, % at 10 µM; bead flow cytometry, Alexa488-MEK5 binding to MEKK2 mutant; hit rate 2% among 5,900; in the data active = percent response mostly above about 71%, no sharp cut-off; inactive = mostly below about 38%;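 note: higher means compound restores mutant binding toward wildtype level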
MEKK3 confirm = confirmation of inhibitors of MEK5 binding to human MEKK3. shares compounds with MEKK3 PB1 HTS. bead flow cytometry, Alexa488-MEK5 binding to MEKK3; hits give low values. binding response (% of control), % at 10 µM. hit rate 1.8% among 5,900. AID 1894;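 active = binding response below 72% of control, or above a set upper limit, though filed actives all read lower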;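 note: 100% = DMSO only wells and 0% = binding blocked by excess unlabeled MEK5; lower values mean stronger disruption of MEK5 binding to MEKK3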
Numbers without * were called inactive; i = inactive; · = no result shown; [ ] = another dose, or the depositor's remark.

SMILES	MEKK2 mut-MEK5	MEKK3 PB1 HTS	CHT block	MEKK2wt PB1 HTS	CHT PAM	Mot1-301 SUMO	MEKK2wt confirm	MEKK2mut-MEK5	MEKK3 confirm
NC(=O)CC(NC(=O)c1ccccc1)c1ccc(N2CCC(Br)CC2)c([N+](=O)[O-])c1 (stereo not drawn)	-2.0	77.0*[inhibitor]	i	97.0	i	-2.0	91.0	-14.0	91.0
CC(C)C1COC(c2cccn2Cc2ccccc2Cl)=N1 (stereo not drawn)	6.0	99.0	i	87.0	i	-10.3	·	·	·
COC(=O)n1ccc(C(=O)Nc2ccccc2F)n1	-21.0	3.0*[inhibitor]	i	3.0*[inhibitor]	i	3.1	103.0	3.0	106.0
CC(C)(C)C(C(=O)Oc1ccccc1)c1ccccc1 (stereo not drawn)	·	·	·	·	·	20.6	·	·	·
Cn1c(=O)c2sccc2n2c(CCCC(=O)NC3CCN(Cc4ccccc4)CC3)nnc12	-6.0	97.0	i	102.0	i	41.0	·	·	·
CC(=O)c1ccc(NC(=O)CSc2ccc(-c3ccc4c(c3)OCO4)nn2)cc1	0.0	130.0*	i	103.0	i	44.1	106.0	7.0	107.0
O=C(NC(=S)NCCC1=CCCCC1)c1cccnc1	4.0	106.0	i	94.0	i	17.3	·	·	·
OCCN(CC(O)COc1ccccc1)CC(O)Cn1ccc2ccccc21 (stereo not drawn)	0.0	134.0*	i	102.0	i	-0.7	104.0	3.0	101.0
O=C(Nc1nnc(-c2ccncc2)o1)c1ccccc1	17.0	124.0	i	108.0	i	-8.5	·	·	·
CC(C)(C)c1ccc(CNc2ccc([N+](=O)[O-])cn2)cc1	3.0	145.0*	i	118.0	i	73.0	106.0	1.0	106.0
O=C(CSc1nnc(-c2ccccc2)n1C1CCCCC1)N1CCCC1	-8.0	74.0*[inhibitor]	i	79.0	i	-13.6	112.0	8.0	111.0
O/N=C(/CCc1ccccc1)c1ccc2c(c1)OCCO2	1.0	100.0	i	97.0	i	36.8	·	·	·
Cc1ccc(C(=O)N2C(=S)C(c3ccc(F)cc3)=NC23CCN(C)CC3)cc1	23.0	106.0	i	151.0*	i	19.8	110.0	6.0	101.0
Nn1cnnc1SCC(=O)N1CCc2ccccc2C1	·	·	·	·	·	4.9	·	·	·
Cc1ccc(CCN2C(=O)CCC2(C)C(=O)NC2CCCC2)cc1 (stereo not drawn)	-5.0	102.0	i	92.0	i	6.4	·	·	·
COc1ccccc1C(CCNCc1ccc(N(C)C)cc1)c1ccc(OC(C)C)cc1 (stereo not drawn)	61.0*	117.0	i	229.0*	8.69*	-14.9	160.0	30.0	107.0
O=Cc1cc(Cl)ccc1OCCN1CCC(Cc2ccccc2)CC1	10.0	110.0	i	140.0*	i	138.2	132.0	22.0	109.0
COc1ccc(NC(=O)COC(=O)CNC(=O)c2cc(OC)c(OC)c(OC)c2)cc1	0.0	145.0*	i	105.0	i	203.3	104.0	4.0	103.0
N=C(N)c1ccc(OCCCCCOc2ccc(C(=N)N)cc2)cc1	12.0	69.0	i	150.0*	i	122.7	97.0	-14.0	66.0*
Cc1[nH]n(-c2ccc(F)cc2)c(=O)c1C=Nc1ccc(S(=O)(=O)N(C)C)cc1	13.0	97.0	i	11.0*[inhibitor]	i	76.1	102.0	6.0	101.0
CN1CCC(NCCC(c2ccc(F)cc2)c2ccc(Cl)cc2)CC1 (stereo not drawn)	-49.0	4.0*[inhibitor]	i	10.0*[inhibitor]	i	-5.3	150.0	37.0	106.0

Assay outcomes as filed in PubChem BioAssay.
